Assay results published in PubChem BioAssay (Tox21).
Inconclusive results are not listed. Entries that show only a call come without a potency. The source made the active and inactive calls. Calls follow the shape of the dose curve; as a rule, active = well fitted inhibition curve with a large enough effect in the signal ratio in the repeat runs, with a control signal flat; inconclusive = weak or mixed curves, or effect the other way; inactive = flat fitted curve, though single readings scatter; the % refers to the signal ratio.

Biological target: D(2) dopamine receptor (Homo sapiens) (UniProt P14416)
Sequence (P14416 whole entry, looked up): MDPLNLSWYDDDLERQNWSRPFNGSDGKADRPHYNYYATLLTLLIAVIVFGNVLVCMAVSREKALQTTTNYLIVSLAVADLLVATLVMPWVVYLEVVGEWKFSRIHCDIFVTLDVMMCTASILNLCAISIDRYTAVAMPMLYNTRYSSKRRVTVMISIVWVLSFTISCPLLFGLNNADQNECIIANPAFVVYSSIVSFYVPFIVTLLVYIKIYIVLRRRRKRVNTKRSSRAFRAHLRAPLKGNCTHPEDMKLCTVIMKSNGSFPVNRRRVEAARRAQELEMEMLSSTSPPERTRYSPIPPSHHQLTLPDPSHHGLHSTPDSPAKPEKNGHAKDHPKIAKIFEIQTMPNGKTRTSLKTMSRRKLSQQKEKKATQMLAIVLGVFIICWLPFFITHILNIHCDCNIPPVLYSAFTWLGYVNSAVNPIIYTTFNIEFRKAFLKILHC
Experiment: Dopamine D2 receptor (DRD2) small molecule antagonists, cell-based qHTS assay (AID 1963595)
Conditions: HEK293-DRD2 cAMP HTRF antagonist mode; series mostly up to 92.4 µM
From the text: National Center for Advancing Translational Sciences [NCATS]
Division of Preclinical Innovation [DPI]
U.S. Environmental Protection Agency [EPA]
National Institutes of Environmental Health Sciences [NIEHS]
National Toxicology Program [NTP]
U.S. Food and Drug Administration [FDA]
DRD2 is the D2 subtype of the dopamine receptor, which is coupled to Gi subtype of G protein-coupled receptor. This G protein-coupled receptor inhibits adenylyl cyclase activity. The DRD2-HEK293 cell line stably expressing D2 dopamine receptor can be used for screening agonists and antagonists of interactions between D2 and its ligands. The Hek293-DRD2 cAMP assay is based on HTRF technology. It measures changes of cAMP accumulation in response to Gi coupled GPCR activation or inhibition.
Tox21 Assay Protocol Summary:
DRD2-Hek293 cells were dispensed at 600 cells/3uL/well in 1536-well white plates using a Multidrop Dispenser. After the assay plates were incubated at a 37 C/5% CO2 incubator for 24 h, 1 uL of Ro20-1724 at final concentration of 0.1 mM was transferred to the assay plate by a Flying Reagent Dispenser. Following Ro20-1724 addition, 23 nL of compound dissolved in DMSO, positive controls or DMSO only was added to the assay plates via Wako pintool station. The assay plates were incubated at room temperature for 10 min. Next, 1 uL of mixture of NKH477 (final concentration at 200 nM) and quinpirole (final concentration at 12 nM) was added into the plates. After the assay plates were incubated at room temperature for an additional 30 min, 2.5 ul/well of cAMP-d2 and 2.5 ul/well of anti-cAMP-cryptate were added respectively into the assay plates using a Flying Reagent Dispenser. The plates were incubated at room temperature for 1 h. The fluorescence intensity in the plates was measured at 340 nm excitation and 665 & 620 nm emission by an Envision plate reader.
Potency is read from the fitted curve at half-maximal effect.

SMILES	Potency	activity change, negative = inhibition
CCNc1nc(NC(C)CC)nc(OC)n1 (stereo not given)	inactive	
Clc1ccc(Nc2nnc(Cc3ccncc3)c3ccccc23)cc1	inactive	
CC1CCCNC1 (stereo not given)	inactive	
NS(=O)(=O)c1cc2c(cc1Cl)NC(CSCc1ccccc1)=NS2(=O)=O	inactive	
C=CCOC(=O)COCCC(C)C	inactive	
O=C1CCCCC1C1CCCCC1 (stereo not given)	inactive	
Oc1ccc2c(c1)-c1ccccc1C2	inactive	
CS(=O)(=O)Nc1ccc([N+](=O)[O-])cc1Oc1ccccc1	inactive	
CS(=O)(=O)c1ccc([C@@H](O)[C@@H](CF)NC(=O)C(Cl)Cl)cc1	inactive	
CC(=O)c1ccc2c(c1)N(CCCN1CCC(CCO)CC1)c1ccccc1S2	0.0168 µM (active)	
CC(=O)/C(C)=C/C1C(C)=CCCC1(C)C (stereo not given)	inactive	
O=C(Nc1ccccc1)OCC(CN1CCCCC1)OC(=O)Nc1ccccc1 (stereo not given)	inactive	
COc1ccnc(CS(=O)c2nc3cc(OC(F)F)ccc3[nH]2)c1OC (stereo not given)	inactive	
COC(=O)CSc1cc(N=c2sc(=O)n3n2CCCC3)c(F)cc1Cl	inactive	
O=C(NO)c1ccccc1	inactive	
NC(N)=NCCC[C@H](N)C(=O)O		5.33% [at 8.38 µM] (inactive)
CCOc1ccc2c(c1)C(C)CC(C)(C)N2 (stereo not given)	inactive	
CCC(C)O (stereo not given)	inactive	
CC/C=C\C/C=C\C/C=C\CCCCCCCC(=O)OCC	inactive	
[Cl][Au]([Cl])[Cl]	inactive	

SMILES	Potency	activity change, negative = inhibition
NC(=O)c1nc(-c2cccc(-c3cc(F)ccc3OCC(F)(F)C(F)(F)F)c2)n[nH]1	inactive	
CCCCCC(CO)CCC (stereo not given)	inactive	
N#CCCOCCOCCC#N	inactive	
CCCCC(CC)CNCC(CC)CCCC (stereo not given)	inactive	
CCCCC(CC)COS(=O)(=O)O (stereo not given)	inactive	
Oc1cccc(Nc2ccccc2)c1	inactive	
NCc1cccc(C2CCN(C(=O)c3ccc(C#Cc4ccccc4F)o3)CC2)c1	54.5 µM (active)	
Nc1ccc(Oc2ccc(N)c(N)c2)cc1	inactive	
CCCc1ccccc1O	inactive	
Fc1ccc(C(c2ccc(F)cc2)N2CCN(C/C=C/c3ccccc3)CC2)cc1	16.8 µM (active)	
CCCC1C(CC)=CC(CC)=CN1c1ccccc1 (stereo not given)	inactive	
CC(C)COC(=O)CC(C(=O)OCC(C)C)S(=O)(=O)O (stereo not given)	inactive	
CCCC(C)CC (stereo not given)	inactive	
CCOC(=O)C1=C(C)NC(C)=C(C(=O)OCC)C1c1ccccc1/C=C/C(=O)OC(C)(C)C	inactive	
CO/N=C(/C(=O)N[C@@H]1C(=O)N2C(C(=O)[O-])=C(C[n+]3ccn4ncccc43)CS[C@H]12)c1nsc(N)n1	inactive	
CCOC(=O)CC(=O)C(=O)OCC	inactive	
CCCC(=O)OCCC(C)CCC=C(C)C (stereo not given)	inactive	
C=CC(=C)CCCC(C)(C)OC(C)=O	inactive	
Nc1cccc([N+](=O)[O-])c1	inactive	
CN(C)c1ccncc1	inactive	
